These results are taken from PubChem BioAssay AID485313 (National Center for Advancing Translational Sciences (NCATS), 2010).

The campaign covered roughly 320,000 compounds. About 7,600 (2.4%) were called active. Where a call stands in place of a potency, no number is given. Inconclusive results (about 3%) are left out. The sample holds actives, similar compounds and a random draw of the others, so the mix is not that of the screen. Calls come from the whole dose curve; as a rule, active = well fitted activation curve with a large enough effect; inconclusive = small, poorly fitted or top-dose-only effect; inactive = no such curve, though single readings can be large or run the other way.
Potency is the fitted concentration of half-maximal effect.

The test in a line: qHTS Assay for NPC1 Promoter Activators. Note: nearly all actives have a fitted effect of over 60% in size. The note with it: Huh7 NPC1 promoter luciferase reporter, 24 h; series mostly up to 9.22 µM. The source says: NIH Chemical Genomics Center [NCGC] NIH Molecular Libraries Probe Production centers Network [MLPCN] MLPCN Grant: MH089375-01A1 Assay Submitter (PI): Yiannis A. Ioannou NCGC Assay Overview: Niemann Pick Type C (NPC) is a rare neurodegenerative lipidosis that is characterized by lipid storage in the endosomal/lysosomal system. Treatment modalities for this devastating disease are currently non-existent due to the severe obstacles associated with accessing the central nervous system with proteins or genes. The majority of mutations causing NPC disease are missense mutations that are distributed throughout the length of the NPC1 protein, with the most prevalent being the I1061T allele. Although NPC1 mutant proteins may be functional, they are typically trapped in the ER due to misfolding. […] We have developed and optimized a cell based luciferase reporter assay in 1536 well format for the identification of up-regulators of the mutant NPC1 promoter.
The NPC1 promoter is cloned in front of the luciferase reporter gene, therefore NPC promoter activation results in luciferase expression. Frozen stock of the NPC1 promoter transfected Huh7 cells were obtained from the laboratory of Dr. Yiannis Ioannou (The Mount Sinai School of Medicine, New York, NY). Cells were propagated and maintained at NCGC in medium containing RPMI-1640 supplemented with 10% FBS, 2mM L-glutamine, and 50ug/ml penicillin/streptomycin. Cells were harvested in and plated for assays in OP-MEM I reduced-serum medium supplemented with 10% FBS. The Amplite luciferase reporter gene assay kit was purchased from ABD Bioquest and prepared/stored according to manufacturers recommendations. qHTS Assay Setup: 1.#Dispensed 5ul of Huh7 cells stably expressing NPC1-luciferase at a density of 1500 cells per well 1536-well plates. 2.#Incubate cells at 37C, 5% CO2, and 95% humidity for 2 hours. 3.#Transferred 23nl per well of compound in DMSO solution. 4.#Incubated at 37C, 5% CO2, and 95% humidity for 24 hours. 5.#Dispensed 3ul per well of Amplite reagent(ABD Bioquest) per well. 6.#Incubate at ambient for 10 minutes. 7.#Read using the luminescence protocol on the ViewLux plate reader (Perkin Elmer).
For orientation: qHTS replaces the single test concentration by a dilution series.
On to `Cc1nc2cc(NC(=O)NCc3ccccc3)ccc2o1`, for which the Potency entry is “inactive”.

Take `CCN(CC)S(=O)(=O)c1ccc(-c2cn3ccc(C)cc3n2)cc1`: the Potency is 1.26 µM (active).

Take `Nc1nonc1-c1noc(-c2ccc(Br)o2)n1`: the Potency result was “inactive”.

Consider `O=C(N/N=C/c1ccco1)c1csc2c1CCCC2`, for which the Potency result is “inactive”.

For the molecule `COc1ccc(-c2[nH]nc(-c3ccccc3)c2-c2nc3ccccc3[nH]2)cc1`, the Potency result was “inactive”.

For `CCN(C(=O)COC(=O)CCOc1cccc(C)c1)c1c(N)n(Cc2ccccc2)c(=O)[nH]c1=O`, the Potency entry is “inactive”.

As for `COc1ccc(Br)cc1C(=O)NC(=S)Nc1cc(-c2nc3ccccc3[nH]2)ccc1C`, the Potency entry was “inactive”.

Consider `CCC1(CC)NC(=O)N(CC(=O)OCC(=O)c2cc(C)c(C)cc2C)C1=O`, for which the Potency result was “inactive”.

Take `O=S(=O)(c1ccccc1)N(Cc1cccc(F)c1)c1ccccc1`: the Potency result was “inactive”.

On to `Cc1ccc(SCCC(=O)NCc2ccccn2)cc1`, for which the Potency entry was “inactive”.

Regarding `CCc1c(C)nc2cc(-c3cccs3)[nH]n2c1=O`, the Potency result is “inactive”.

As to `COc1cc(C(c2c(NC(=O)c3ccco3)sc(C)c2C)N2CCOCC2)cc(OC)c1OC` (configuration not stated), the Potency entry is “inactive”.

On to `O=C(CCc1nc2sc3c(c2c(=O)[nH]1)CCCC3)NCC(=O)Nc1ccccc1Br`, for which the Potency result is “inactive”.

For the molecule `O=C(COC(=O)CCCN1C(=O)c2cccc3cccc(c23)C1=O)NC1CCS(=O)(=O)C1` (configuration not stated), the Potency result was “inactive”.

For the molecule `CC(C)(C)NC(=O)Cn1nnc(-c2ccccc2Cl)n1`, the Potency is 3.98 µM (active).

As to `O=C(NC1CCCCC1)c1ccc(-c2ccc(Cl)cc2)o1`, the Potency was 3.16 µM (active).

In the case of `COc1ccc2nc(NC(=O)[C@@H]3CCCN3C(=O)c3cccs3)sc2c1`, the Potency entry is “inactive”.

On to `CC(C)c1cc(C(N)=O)c(NC(=O)c2cccc(COc3ccc(Br)cc3)c2)s1`, for which the Potency is 2.82 µM (active).

Consider `COc1ccc(CCNC(=O)CSc2nnc(CNC(=O)c3cccs3)o2)cc1OC`, for which the Potency result is “inactive”.

Take `N#Cc1nc(Cc2ccccc2)oc1NCCc1ccccc1`: the Potency is 3.16 µM (active).

As to `CCCC(NC(=O)c1ccco1)c1nc2ccccc2[nH]1` (configuration not stated), the Potency entry was “inactive”.

In the case of `O=C(COC(=O)c1ccccn1)NNC(=O)c1ccc([N+](=O)[O-])cc1`, the Potency result is “inactive”.

Take `Cc1cnc(NC(=O)c2ccccn2)s1`: the Potency was 0.447 µM (active).

With `COc1ccc(F)cc1C(=O)COC(=O)c1n[nH]c(=O)c2ccccc12`, the Potency entry was “inactive”.

With `CCOC(=O)C1CCCN(C(=O)c2ccc(C)c(S(=O)(=O)N3CCCCC3)c2)C1` (configuration not stated), the Potency entry is “inactive”.

As to `O=C(Nc1ccccc1Cl)O/N=C(/c1ccccc1)c1ccccn1`, the Potency result is “inactive”.

In the case of `COc1cc(-c2nnn(CC(=O)NCc3ccccc3)n2)cc(OC)c1OC`, the Potency result is “inactive”.

`O=C(CNC(=O)c1cccs1)N/N=C/c1cccc(Br)c1`: the Potency result is “inactive”.

Take `Cc1ccc(S(=O)(=O)N(C)C)cc1NC(=O)C(C)OC(=O)c1ccc2ccccc2n1` (configuration not stated): the Potency entry was “inactive”.

For `c1ccc(CN=C2Nc3ccccc3CS2)nc1`, the Potency is 2.51 µM (active).

Turning to `CCCc1ccc(C(=O)COC(=O)CN2C(=O)NC3(CCCCC3C)C2=O)cc1` (configuration not stated), the Potency result was “inactive”.

Turning to `COc1cccc(-c2nnc(SCCOc3ccc4c(C)cc(=O)oc4c3)o2)c1`, the Potency result is “inactive”.

For `COc1ccc(OCCNC(=O)c2cc(C3CC3)nc3c2cnn3C(C)C)cc1`, the Potency entry was “inactive”.

In the case of `CCCCSc1nnc(-c2ccc(C)cc2)o1`, the Potency was 0.794 µM (active).

Consider `Cc1cc(C)cc(OCC(=O)Nc2ccc(N3CCOCC3)cc2N2CCOCC2)c1`, for which the Potency result is “inactive”.

`COc1ccc(S(=O)(=O)N2CCOCC2)cc1NC(=O)Cc1coc2cc(C)ccc12`: the Potency result is “inactive”.

Take `CN(C)CCn1c(=S)[nH]c2ccc(Cl)cc2c1=O`: the Potency entry was “inactive”.

In the case of `CCN(CC)S(=O)(=O)c1cc(C(=O)Nc2ccccn2)ccc1C`, the Potency is 2.24 µM (active).

Regarding `CCc1c(C)nc2cc(C)[nH]n2c1=O`, the Potency entry was “inactive”.

On to `CCC(C)NC(=O)CCCc1ccccc1` (configuration not stated), for which the Potency entry was “inactive”.

For `O=C(O)c1ccc(N=NN2CCOCC2)cc1`, the Potency entry is “inactive”.

In the case of `C=CCn1c(=O)c(C(=O)Nc2ncccc2O)c(O)c2ccccc21`, the Potency entry was “inactive”.

On to `CN(CC(=O)NC(=O)Nc1ccccc1F)Cc1ccccc1`, for which the Potency entry was “inactive”.

With `COc1ccc(CNc2nccs2)cc1`, the Potency entry is “inactive”.

In the case of `Clc1ccc(-c2csc(-c3ccncc3)n2)cc1`, the Potency entry is “inactive”.

In the case of `CO[C@H]1[C@@H]2C=CO[C@@H](O[C@H]3O[C@@H](CO)[C@H](O)[C@@H](O)[C@@H]3O)[C@@H]2[C@@]2(CO)O[C@@H]12`, the Potency result was “inactive”.

For the molecule `Cc1ccc(NC(=O)Nc2ccccc2)c(Br)c1`, the Potency was 3.55 µM (active).

Turning to `CCc1noc(C)c1C(=O)Nc1nc2ccc(OC)cc2s1`, the Potency result was “inactive”.

For the molecule `CN(C(=O)COC(=O)c1cc(=O)[nH]c2ccccc12)C1CCCCC1`, the Potency result was “inactive”.

In the case of `Cc1ccc(CNC(=O)c2cc(-c3ccccc3C)n(CC3CC(c4cccc([N+](=O)[O-])c4)=NO3)n2)cc1` (configuration not stated), the Potency result was “inactive”.

Consider `Cc1cccc(-n2cnc(C(=O)Nc3cccnc3)c2)n1`, for which the Potency is 2.82 µM (active).

Take `CC1(C)C(c2cccs2)=[N+]([O-])C2(CCCCC2=O)N1O` (configuration not stated): the Potency entry was “inactive”.

Turning to `Cc1ccc(NC(=O)CNCc2ccccn2)cc1S(=O)(=O)N(C)C`, the Potency result was “inactive”.

Consider `COc1ccc(-c2cc(C(=O)NCCCN3CCOCC3)no2)cc1`, for which the Potency entry was “inactive”.

For the molecule `CC(C)CN(Cc1c(O)ccc2c(=O)c(-c3ccccc3)coc12)CC(C)C`, the Potency entry is “inactive”.

With `O=C(OCC(=O)N1CCCCCC1)c1cnc(Cl)c(Cl)c1`, the Potency result is “inactive”.

Take `CNc1nc(SC)nc(N(C#N)CC(=O)OC)n1`: the Potency entry was “inactive”.

For `O=C(Nc1ccc(F)cc1)c1cc2c(s1)CCCC2`, the Potency was 2.24 µM (active).

`CN(CC(=O)NC1CCN(Cc2ccccc2)CC1)S(=O)(=O)c1ccc(Cl)s1`: the Potency result is “inactive”.

On to `O=C(NCCc1ccc(F)cc1)c1ccc2nccnc2c1`, for which the Potency is 1.78 µM (active).

In the case of `CS(=O)(=O)c1ccc2nc(NC(=O)c3ccc(Cl)nc3)sc2c1`, the Potency entry is “inactive”.

`O=C(NNC(=O)c1ccc(-n2cncn2)c([N+](=O)[O-])c1)c1ccccc1`: the Potency result is “inactive”.

As to `Cc1ccc(OCCOc2cccc(/C=N/NC(N)=O)c2)cc1`, the Potency was 2.82 µM (active).

For the molecule `O=C(CN1CCc2ccccc2C1)Nc1cccc(S(=O)(=O)N2CCOCC2)c1`, the Potency entry was “inactive”.

For the molecule `Cc1nn(C)cc1/C=N/NC(=O)c1sc2ccccc2c1Cl`, the Potency result is “inactive”.

Consider `CCc1cc(C(N)=O)c(NC(=O)c2ccc(OC)cc2)s1`, for which the Potency entry is “inactive”.

Regarding `Cc1ccc(NC(=O)c2cccc(S(=O)(=O)N3CCCc4ccccc43)c2)nc1`, the Potency result was “inactive”.
